High-throughput results from PubChem BioAssay.
Shown are actives, neighbours in structure and some others; about 4.1% of the full set was active somewhere.
DAX1 inh-1: inhibits human nuclear receptor DAX1. actives 0.99% (n = 340,000). inhibition, % at 6.75 µM. HEK293 Gal4-DAX1 luciferase reporter, luminescence. AID 504766;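 active = inhibition above the mean over all tested compounds plus 3 SD, cut at about 4.2% in these data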;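 also: 0% = DAX1-transfected cells with DMSO and 100% = empty-vector control cells with DMSO; inhibition shows as a rise in luminescence from relieved DAX1 repression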
ssDAF-12 act: S. stercoralis DAF-12 activation, primary screen. HEK293 ssDAF-12/GRIP1 lit1-tk-luc reporter, luminescence; % of 3 µM dafachronic acid response. activation, % at 6.8 µM. actives 1% (n = 370,000);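 active = activation above the mean over all tested compounds plus 3 SD, cut at about 0.9% in these data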;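 also: 0% = DMSO-only wells and 100% = 3 µM delta7-dafachronic acid wells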
hcDAF12 agonist: activates DAF-12 receptor from parasite H. contortus. HEK293 hcDAF-12 lit1-tk-luc reporter, luminescence; 0% DMSO, 100% Δ7-dafachronic acid. activation, % at 6.8 µM. actives 1.4% (n = 370,000). AID 652067;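 active = activation above the mean of all tested compounds plus 3 SD, cut at about 5.5% in these data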;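 also: 100% = response to 3 µM Δ7-dafachronic acid high control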
DAX1 inh-2: inhibitors of DAX1 repression of SF-1 activated StAR promoter; inhibition, % at 6.8 µM; AID 652010; HEK293T StAR-luciferase reporter, SF-1/DAX-1 repression relief; actives 1.1% (n = 370,000);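 active = inhibition above the mean over all tested compounds plus 3 SD, cut at about 3.6% in these data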;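 also: 0% = DAX-1 cells with DMSO and 100% = cells lacking DAX-1 with DMSO; higher inhibition means more luminescence from relief of DAX-1 repression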
hgDAF12 agonist: agonists of H. glycines DAF-12 nuclear receptor; AID 687014; activation, % at 6.8 µM; HEK293 GAL4-hgDAF12 UAS-luciferase reporter, agonist luminescence; normalized to butyrate control; actives 1.8% (n = 370,000);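 active = activation above a cutoff set at the mean of all screened compounds plus 3 SD, cut at about 10% in these data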;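 also: 0% = DMSO wells and 100% = sodium butyrate wells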
hgDAF12 ag: confirmation of H. glycines DAF-12 agonists; actives 80% (n = 3,300); activation, % at 6.8 µM; shares compounds with hgDAF12 agonist; HEK293 GAL4-hgDAF12 luciferase reporter, agonist mode; percent of butyrate response;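 active = mean activation over triplicate wells above the hit cutoff derived from the earlier primary screen, cut at about 11% in these data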;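 also: 0% = DMSO low control and 100% = 2 mM sodium butyrate high control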
LXRb DAF12 ctr: counter-screen for DAF-12 agonists: agonists of human LXR-beta | shares compounds with hgDAF12 agonist | HEK293 Gal4-LXR luciferase reporter, 24 h | activation, % at 6.8 µM | 3,300 tested, under 10 active | AID 743051;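 active = mean activation of the triplicate above a set limit carried over from the primary screen, none filed active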
Target sequence (P55055 whole entry, looked up, the tested form may be a part): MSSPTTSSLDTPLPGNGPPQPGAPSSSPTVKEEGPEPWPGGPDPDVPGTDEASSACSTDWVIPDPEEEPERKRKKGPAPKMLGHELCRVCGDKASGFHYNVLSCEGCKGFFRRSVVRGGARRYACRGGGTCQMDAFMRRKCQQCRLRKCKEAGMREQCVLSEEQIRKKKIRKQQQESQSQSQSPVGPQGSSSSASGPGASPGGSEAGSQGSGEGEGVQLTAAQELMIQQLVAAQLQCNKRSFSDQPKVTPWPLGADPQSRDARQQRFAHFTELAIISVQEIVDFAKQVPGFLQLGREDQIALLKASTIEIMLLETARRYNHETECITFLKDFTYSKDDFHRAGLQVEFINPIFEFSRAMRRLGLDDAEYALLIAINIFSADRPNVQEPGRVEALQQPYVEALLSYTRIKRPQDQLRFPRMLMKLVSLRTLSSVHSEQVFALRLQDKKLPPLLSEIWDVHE
An asterisk follows results filed as active; nt = no result shown.

SMILES	DAX1 inh-1	ssDAF-12 act	hcDAF12 agonist	DAX1 inh-2	hgDAF12 agonist	hgDAF12 ag	LXRb DAF12 ctr
Cc1csc(Nc2ccc(C(=O)O)cc2)n1	2	-1	0	0	0	nt	nt
Cc1cc(C)nc(-n2nc(C)c(Sc3ccc(F)cc3)c2N)n1	0	0	3	3	13*	15*	1
Cc1ccc(C(C)(C)NC(=O)C2CCC(=O)N(CCCN3CCOCC3)C2)cc1 (configuration not stated)	0	-1	1	0	0	nt	nt
Cc1ccccc1Nc1nnc(SCC2CCCCO2)s1 (configuration not stated)	1	0	2	4.2*	15*	17*	1
COc1ccc(-c2cn3c(C)c(C(=O)NC(C)(C)C)sc3n2)cc1	2	1	6.0*	3	18*	12*	0
Cc1nc(SCc2cccc(C(=O)O)c2)nc2c1CCCC2	-1	-2	-5	-1	-9	nt	nt
COc1ccc(/C=C2\SC(=S)N(CCC(=O)Nc3ccccc3C(=O)O)C2=O)cc1	-1	-1	-3	0	-2	nt	nt
O=C(O)CCN1C(=O)/C(=C/c2ccc(F)cc2F)SC1=S	nt	1	0	nt	0	nt	nt
CCOC(=O)c1c(C)oc2c1c1c(c3ccccc32)OCN(Cc2cccnc2)C1	0	nt	nt	nt	nt	nt	nt
O=C(NNC1=NCCCCC1)Nc1cccc(Cl)c1	1	0	5	2	19*	18*	0
Cc1ccc(-c2nc(-c3ccncc3)no2)cc1	3	0	4	1	15*	15*	1
CC(C)N1CCCCC(NC(=O)c2cccc(F)c2)C1=O (configuration not stated)	nt	-2	0	0	2	nt	nt
CN(C)c1ccc(/C=C/c2nc3ccccc3s2)cc1	-3	-3	-4	-2	-10	nt	nt
Cc1ccc(NC(=O)c2cc3c(s2)CCCC3)cc1	6.6*	0	5	4.2*	19*	17*	1
Cc1cccc(NC(=O)COc2ccc(Br)cc2/C=N/O)c1	1	0	5	3	15*	11*	0
COc1cccc(CC(=O)N2CCC(n3nccc3NC(=O)C3CC3)CC2)c1	0	-1	1	2	0	nt	nt
Brc1ccc(-c2noc(COc3ccc4ccccc4c3)n2)o1	0	-1	2	0	1	nt	nt
COc1cccc(-c2noc(-c3ccc(Br)o3)n2)c1	3	0	3	4.4*	16*	17*	1
O=C(Nc1ccccc1Br)c1ccc2nccnc2c1	1	0	2	1	15*	11*	0
O=C(N=C1N=C2C=CC(Br)=CN2Cc2ccccc21)c1ccc([N+](=O)[O-])cc1[N+](=O)[O-]	1	1.1*	5	1	14*	14*	1
COC1=C/C(=C/c2c(N)n3nc(-c4ccc(C)cc4)sc3nc2=O)C=CC1=O	-1	1	6.2*	1	13*	8	0
O=C(Nc1ccn(Cc2ccccc2)n1)c1ccc(F)cc1	-1	1	4	0	17*	13*	0
Cc1cc(C)c(S(=O)(=O)N2CCC(C(=O)NCc3ccc(Cl)cc3Cl)CC2)c(C)c1	-1	-1	-2	0	-3	nt	nt
COC(=O)C1=CN(c2ccc(C(C)(C)C)cc2)C(N)=C(C#N)C1c1ccccc1F (configuration not stated)	nt	-1	-1	0	4	nt	nt
Nc1nc2ccccc2n1C(=O)CCc1ccccc1	5.0*	0	4	1	14*	18*	1
SMILES	DAX1 inh-1	ssDAF-12 act	hcDAF12 agonist	DAX1 inh-2	hgDAF12 agonist	hgDAF12 ag	LXRb DAF12 ctr
O=c1c(Br)c(N2CCOCC2)cnn1-c1ccccc1	2	-1	3	2	3	nt	nt
CCOC(=O)C1CCN(C(=O)C(Cc2ccc3c(c2)OCO3)NC(C)=O)CC1 (configuration not stated)	nt	-1	-2	-1	2	nt	nt
Cc1ccccc1C(=O)Nc1ccc(Br)cn1	1	-1	3	3	14*	16*	1
Cc1ccc2nc(SCC(=O)N3CCN(C(=O)c4ccco4)CC3)[nH]c2c1	0	0	2	-1	1	nt	nt
CCN1CCN(C(=O)c2ccc(-c3nc4ccccc4s3)s2)CC1	2	1	4	4.3*	17*	11*	1
Cc1ccc(C(=O)Nc2ccc(SC(F)F)cc2)s1	2	-1	5	4.2*	20*	13*	1
Cn1cc(SCC(=O)Nc2nccs2)c2ccccc21	3	0	2	4.4*	20*	14*	0
CCC(=O)Nc1cccc(-c2ccc(N3CCC(C)CC3)nn2)c1	1	1.0*	5.8*	2	18*	13*	1
CCOC(=O)c1c(C)[nH]c(C)c1C(=O)COC(=O)c1cccnc1Cl	-1	-1	1	0	2	nt	nt
COC(=O)[C@]12C[C@H](CC(=O)N3CCN(C(=O)c4ccco4)CC3)C(=O)N(Cc3ccco3)C1=C[C@H](C(C)(C)C)O[C@@H]2C	nt	-2	0	0	-1	nt	nt
CCN(CC)C(=O)c1ccc(C(CCOC(=O)Oc2ccccc2)c2ccc(OC)cc2)cc1 (configuration not stated)	nt	-1	0	-1	0	nt	nt
C/C(=N\OCc1ccc(C#N)cc1)c1ccc(S(=O)(=O)N(C)C)cc1	1	-1	1	0	2	nt	nt
COc1cc(C2=NOC(C(=O)NCc3ccco3)C2)cc(OC)c1OC (configuration not stated)	-1	-1	-1	-2	1	nt	nt
Cc1nnc(SCC(=O)Nc2ccc(-c3nc4ccccc4s3)cc2)s1	3	1	6.0*	4	20*	20*	1
O=C(NC1CC1)c1ccc(-c2cnc3cccnn23)cc1	nt	-1	1	4.4*	14*	9	0
CC(C)NC(=O)Cn1c(-c2cncs2)nc2ccccc21	nt	-2	-1	0	0	nt	nt
Cc1nc(C(C)NC(=O)CCc2nnc(CCCc3ccccc3)o2)c(C)s1 (configuration not stated)	0	0	2	1	13*	10	0
C=CCOc1cccc(/C=C/c2nc3ccccc3c(=O)[nH]2)c1	4	1.3*	4	3	15*	16*	1
COc1cccc(-c2nnc(SCc3cc(C)ccc3C)n2Cc2ccco2)c1	nt	-2	-3	-2	-1	nt	nt
Cc1cc(C(=O)CSc2nnnn2C)c(C)n1-c1cccc(F)c1	2	-1	3	2	14*	15*	1
Cc1ccc(NC(=O)c2scc3c2CCCC3)cc1	4.6*	1	6.2*	3	23*	15*	1
CC(OC(=O)COc1ccc(C#N)cc1)C(=O)c1ccccc1 (configuration not stated)	1	-1	-1	1	1	nt	nt
COc1cc2c(cc1NC(=O)C(C)Sc1nc3ccccc3n1C)oc1ccccc12 (configuration not stated)	-1	0	1	0	-3	nt	nt
O=C(Nc1ccc(O)cc1)c1cc2ccccc2c(=O)s1	2	-1	2	1	14*	8	0
NC(=O)C[C@H](N)c1cn([C@@H](CC(N)=O)C(=O)N2CCNCC2)nn1	2	0	1	0	2	nt	nt
